PI5P4K alpha inh: inhibitors of human PI5P4K alpha; P48426; PI5P4Kalpha enzyme, ADP-Glo luminescence, 60 min; stronger effect = lower value; max response, %; 330,000 tested, 1.2% active; AID 652105; active = max response of -50% or lower; inconclusive = between -30% and -50%; inactive = -30% or higher; note: value at the top dose of about 77 µM; % is set by controls: 0 for no effect and ±100 for the full control effect
Target sequence (P48426 whole entry, looked up): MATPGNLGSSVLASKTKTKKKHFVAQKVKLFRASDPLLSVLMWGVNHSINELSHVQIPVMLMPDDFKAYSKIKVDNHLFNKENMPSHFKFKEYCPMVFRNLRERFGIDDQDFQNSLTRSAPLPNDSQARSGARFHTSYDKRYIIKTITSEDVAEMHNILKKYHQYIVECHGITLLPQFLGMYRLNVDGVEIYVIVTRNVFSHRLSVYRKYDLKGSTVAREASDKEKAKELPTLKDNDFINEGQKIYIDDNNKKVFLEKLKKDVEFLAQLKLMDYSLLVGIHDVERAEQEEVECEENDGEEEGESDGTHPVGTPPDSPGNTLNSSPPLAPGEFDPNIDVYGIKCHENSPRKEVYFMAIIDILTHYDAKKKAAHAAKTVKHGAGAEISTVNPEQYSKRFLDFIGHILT
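qHTS, 1536-well: enzyme/substrate mix, compound by pin tool, 5 microM ATP final; RT 60 min; ADP-Glo reagents 1 (45 min) then 2 (30 min); luminescence.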
HP1b chromo inh: inhibitors of HP1-beta chromodomain binding to methylated histone tails; P83916; AlphaScreen HP1-beta / biotin-H3K9me3 peptide binding; Potency, µM (series often up to 114 µM), for the others: at the top dose activity change, negative = inhibition, hits mostly inhibitors; 390,000 tested, 0.56% active; AID 540317; note: potency is the fitted concentration of half-maximal effect; nearly all actives have a fitted effect of over 70% in size
Target sequence (P83916 whole entry, looked up): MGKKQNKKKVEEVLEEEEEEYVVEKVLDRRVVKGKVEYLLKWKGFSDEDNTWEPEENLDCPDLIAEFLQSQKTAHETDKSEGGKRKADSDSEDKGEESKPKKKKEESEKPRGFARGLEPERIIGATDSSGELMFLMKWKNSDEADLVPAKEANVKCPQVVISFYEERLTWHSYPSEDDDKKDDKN
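Compound inhibition of the preformed complex between 50 nM HP1-beta and 50 nM biotinylated H3K9me3 peptide was read by AlphaScreen. Buffer was PBS pH 7.4 with 0.01% Tween-20. Incubations ran 30 min at room temperature, with 10 ug/mL donor/acceptor beads.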
BAZ2B inh: BAZ2B (human) inhibition. Q9UIF8. AlphaScreen BAZ2B-H3K14Ac peptide displacement. Potency, µM (doses to about 114 µM), for inactives: at the top dose activity change, negative = inhibition, most hits filed as inhibitors. 360,000 tested, 4.4% active; note: potency is the fitted concentration of half-maximal effect; % is set by controls: 0 for no effect and ±100 for the full control effect; nearly all actives have a fitted effect of over 60% in size
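In this displacement format the biotinylated H3(5-23) peptide acetylated at Lys14 serves as ligand at 50 nM, with BAZ2B at 50 nM in PBS pH 7.4 containing 0.01% Tween-20. Donor and acceptor beads are 10 ug/mL final.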
JMJD2A Tudor: JMJD2A Tudor domain (human) inhibition; AlphaScreen JMJD2A-Tudor / H3K4me3 peptide binding; Potency, µM (series often up to 114 µM), without a hit: at the top dose activity change, negative = inhibition, usual class: inhibitors; 390,000 tested, 4.4% active; AID 504339; note: potency is the fitted concentration of half-maximal effect; % is set by controls: 0 for no effect and ±100 for the full control effect; nearly all actives have a fitted effect of over 50% in size
G9a block: G9a (human) methyltransferase inhibition | Q96KQ7 | G9a H3K9 monomethylation, AlphaScreen, 2 h | Potency, µM (highest dose often 102 µM), inactives show at the highest dose activity, negative = inhibition, most hits filed as inhibitors | 350,000 tested, 8.8% active | AID 504332; note: potency is the fitted concentration of half-maximal effect; % is set by controls: 0 for no effect and ±100 for the full control effect; nearly all actives have a fitted effect of over 75% in size
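Readings reflect AlphaScreen signal from monomethyl-H3K9 antibody detection. HMT at 20 nM; substrate b-H3K9 500 nM; cofactor SAM 20 uM; 2 h RT reaction; compounds tested as titrations in qHTS with 15 min preincubation.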
L3MBTL1 block: L3MBTL1 (human) inhibition; Potency, µM (top dose mostly 57.1 µM), for the others: top-dose activity, negative = inhibition, hits mostly inhibitors; Q9Y468; AID 485360; 230,000 tested, 0.66% active; AlphaScreen L3MBTL1–H3K9me1 peptide binding; note: potency is the fitted concentration of half-maximal effect; % is set by controls: 0 for no effect and ±100 for the full control effect; nearly all actives have a fitted effect of over 60% in size
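L3MBTL1 50 nM + b-AHA-H3(1-15)K9me1 75 nM, 30 min RT; compound added, 30 min RT; streptavidin donor/Ni-chelate acceptor beads 10 ug/mL each final, 30 min RT dark; AlphaScreen read.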
Numbers without * were called inactive; [ ] = another dose, or the depositor's remark. The list is not random: actives were taken first. Their share in the collection is about 11%. Unless noted, calls come from the whole dose curve; as a rule, active = well fitted inhibition curve with a large enough effect; inconclusive = small, poorly fitted or top-dose-only effect; inactive = no such curve, though single readings can be large or run the other way.

Screening O=C(OCC(=O)N1c2ccccc2Sc2ccccc21)C1CC(=O)N(Cc2ccco2)C1 (configuration not stated) returned HP1b chromo inh -12.5%, BAZ2B inh inconclusive, JMJD2A Tudor inconclusive, G9a block 50.1µM* and L3MBTL1 block -6.0%.
For CCOc1ccc(C(=O)c2ccc(OCC)c(N)c2)cc1N the results were PI5P4K alpha inh 2.3, HP1b chromo inh -12.5%, BAZ2B inh -28.7%, JMJD2A Tudor inconclusive, G9a block -10.7% and L3MBTL1 block -5.2%.
CCc1ccc(OCCCC(=O)Nc2ccc(N3CCOCC3)cc2)cc1 was read as PI5P4K alpha inh -0.6, HP1b chromo inh 11.9%, BAZ2B inh -0.8%, JMJD2A Tudor -25.2% and L3MBTL1 block 54.7%.
For COc1ccc(-n2c(-c3cccc(F)c3)nc3c(cnn3-c3ccc(C)cc3)c2=O)cc1 the results were HP1b chromo inh 26.2%, JMJD2A Tudor -13.3% and G9a block -3.8%[59 µM].
`O=C(NC1=C(Nc2ccc(Cl)cc2)C(=O)c2ccccc2C1=O)c1ccccc1` gave PI5P4K alpha inh inconclusive, HP1b chromo inh inconclusive, BAZ2B inh inconclusive, JMJD2A Tudor -3.2%[57.1 µM], G9a block 7.94µM* and L3MBTL1 block -27.1%.
O=C(Nc1nc(-c2ccccn2)cs1)c1ccco1 was read as PI5P4K alpha inh inconclusive, HP1b chromo inh -22.2%, BAZ2B inh 7.94µM*, JMJD2A Tudor 56.2µM* and G9a block 20µM*.
`Cc1oc(-c2ccc(Cl)cc2)nc1CN1CCCC(C(=O)N2CCOCC2)C1` (configuration not stated) gave PI5P4K alpha inh -11.4, HP1b chromo inh 39.5%, BAZ2B inh -13.7%[57.1 µM], JMJD2A Tudor -11.6% and G9a block inconclusive.
`Oc1ccc(NC(=S)Nc2ccc(O)cc2)cc1` gave PI5P4K alpha inh -4.7, HP1b chromo inh 31.4%, BAZ2B inh -7.5%, JMJD2A Tudor -19.3%, G9a block 50.1µM* and L3MBTL1 block inconclusive.
Screening Nn1c(=O)c2ccccc2n2c(SCc3ccc(C(F)(F)F)cc3)nnc12 returned PI5P4K alpha inh -3.0, HP1b chromo inh 16.5%, BAZ2B inh 4.8%, JMJD2A Tudor -19.3% and G9a block 3.98µM*.
For O=C(O)c1cccc2c1C(=O)c1ccc(-c3ccc(F)cc3OCc3ccccc3)cc1S2(=O)=O the results were PI5P4K alpha inh -26.8, HP1b chromo inh -2.2%, BAZ2B inh 79.4µM*, JMJD2A Tudor inconclusive, G9a block -13.1%[0.501 µM] and L3MBTL1 block inconclusive.
`COc1cc2c3nnc(-c4ccc(F)cc4)c-3cn(Cc3cccc(F)c3)c2cc1OC` gave PI5P4K alpha inh -26.2, HP1b chromo inh -32.4%, JMJD2A Tudor inconclusive and G9a block 44.7µM*.
`O=C(CSc1nccn1Cc1ccc2c(c1)OCO2)Nc1ccccc1F` gave HP1b chromo inh 11.0%[57 µM], BAZ2B inh inconclusive, JMJD2A Tudor -31.0% and G9a block -46.8%[59 µM].
Cc1ccc(C)c(Cn2c(=O)n(Cc3ccccc3)c(=O)c3sc4ccccc4c32)c1 was read as HP1b chromo inh 43.3%, BAZ2B inh -19.0%, JMJD2A Tudor 0.3% and G9a block 16.5%[59 µM].
`COC(=O)c1c(NC(=O)Cn2cnc([N+](=O)[O-])n2)sc2c1CCC(C)C2` (configuration not stated) gave PI5P4K alpha inh -9.6, HP1b chromo inh inconclusive, BAZ2B inh -37.3%, JMJD2A Tudor inconclusive, G9a block 8.91µM* and L3MBTL1 block -12.9%.
O=C(NCc1ccco1)C(=S)N1CCCC1 was read as PI5P4K alpha inh 7.9, HP1b chromo inh 18.2%, BAZ2B inh -12.9%, JMJD2A Tudor 0.3%, G9a block 31.6µM* and L3MBTL1 block -0.9%.
`Cc1ccc(/C=C/C(=O)Nc2nn[nH]n2)o1` gave PI5P4K alpha inh inconclusive, HP1b chromo inh -21.3%, BAZ2B inh 35.5µM*, JMJD2A Tudor 35.5µM*, G9a block inconclusive and L3MBTL1 block -0.5%.
For COC(=O)C1=C(C)N(CCCC(=O)O)C(=O)NC1c1ccc(C#N)cc1 (configuration not stated) the results were PI5P4K alpha inh -63.4*, HP1b chromo inh 7.8% and JMJD2A Tudor -35.4%.
COCC1CCCCN1C(=O)c1ccc(OC2CCN(Cc3ccccn3)CC2)cc1 (configuration not stated) was read as PI5P4K alpha inh -8.6, HP1b chromo inh 17.7%, BAZ2B inh -38.5%, JMJD2A Tudor 25.1µM* and G9a block 2.6%.
COc1ccc(OC)c(S(=O)(=O)Nc2ccc(O)c3ccccc23)c1 was read as PI5P4K alpha inh -20.6, HP1b chromo inh 70.8µM*, BAZ2B inh 44.7µM*, JMJD2A Tudor inconclusive, G9a block 5.62µM* and L3MBTL1 block -24.0%.
For CCCN1CCC(N2CCN(c3ccc([N+](=O)[O-])cc3)CC2)CC1 the results were PI5P4K alpha inh 1.7, HP1b chromo inh inconclusive, BAZ2B inh 44.7µM*, JMJD2A Tudor 20µM* and L3MBTL1 block 1.7%.
Screening O=c1oc2ccc3ccccc3c2cc1-c1nnc(Nc2ccc(F)cc2)s1 returned HP1b chromo inh 32.9%, BAZ2B inh 0.1%, JMJD2A Tudor -11.1% and G9a block -4.7%[59 µM].
CO[C@H]1C=CO[C@]2(C)Oc3c(C)c(O)c4c(O)c(c5c(c4c3C2=O)NC2(CCN(CC(C)C)CC2)N=5)=NC(=O)C(C)=CC=C[C@@H](C)[C@@H](O)[C@@H](C)[C@@H](O)[C@@H](C)[C@@H](OC(C)=O)[C@@H]1C was read as G9a block 3.3%[21.5 µM].
Cc1ccc(S(=O)(=O)c2nc(S(=O)(=O)c3ccc(C)cc3)c(NCc3ccco3)s2)cc1 was read as HP1b chromo inh 15.9%, BAZ2B inh -3.8%, JMJD2A Tudor -10.6%, G9a block 16.6%[0.0925 µM] and L3MBTL1 block 1.3%.
C=CCn1c(-c2csc3ccccc23)n[nH]c1=S was read as HP1b chromo inh -7.6%, BAZ2B inh -5.0%, JMJD2A Tudor 17.8µM* and G9a block inconclusive.
COc1ccc(OCC(=O)Nc2nc(-c3ccc(Br)cc3)ns2)cc1 was read as HP1b chromo inh 69.6%, BAZ2B inh -4.1%, JMJD2A Tudor 7.3% and G9a block -2.8%[59 µM].
For COc1ccc(OC)c(S(=O)(=O)Nc2cccc(O)c2)c1 the results were PI5P4K alpha inh -6.7, HP1b chromo inh 23.9% and JMJD2A Tudor 5.8%.
